Results filed as inconclusive are left out. Calls of active or inactive are those of the source. Rule for the calls, unless noted: active = hit-call score of the fitted dose curve at least 0.9, where 1 is the maximum; inconclusive = response in the unintended direction; inactive = score below 0.9.
Legend:
[1] = Tanguay_ZF_120hpf_CFIN_legacy: (Legacy) Oregon State University Tanguay Lab 120 Hour Post-fertilization zebrafish Assay for Caudal Fin Malformation (AID 2283649)
Summary of the method: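 Binary presence or absence of caudal fin malformation at 120 hpf, read by brightfield microscopy, with DMSO as baseline. Larvae came from 5D wild-type embryos exposed statically from 6 hpf at 28C after pronase dechorionation.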

[2] = Tanguay_ZF_120hpf_PIG_legacy: (Legacy) Oregon State University Tanguay Lab 120 Hour Post-fertilization zebrafish Assay for Pigmentation Malformation (AID 2283650)
Summary of the method: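 Tropical 5D wild-type zebrafish embryos, dechorionated with pronase at 4 hpf, were exposed singly from 6 hpf to 120 hpf statically at 28C in sealed, dark plates with 0.64% DMSO; pigmentation scored present/absent by brightfield microscopy, fitted against DMSO.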

[3] = Tanguay_ZF_120hpf_CIRC_legacy: (Legacy) Oregon State University Tanguay Lab 120 Hour Post-fertilization zebrafish Assay for Circulatory Malformation (AID 2283651)
Summary of the method: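 Read-out: presence or absence of circulatory malformation at 120 hpf, scored by brightfield microscopy, fitted in the gain-of-signal direction against DMSO baseline. Wild-type 5D larvae were exposed from 6 hpf after enzymatic chorion removal.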

[4] = Tanguay_ZF_120hpf_SWIM_legacy: (Legacy) Oregon State University Tanguay Lab 120 Hour Post-fertilization zebrafish Assay for Swim Bladder Malformation (AID 2283654);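 note: swim bladder malformation in each larva scored yes or no under brightfield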
Summary of the method: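 Dechorionated Tropical 5D wild-type embryos, placed singly from 6 hpf, were statically exposed at 28C to 120 hpf with 0.64% DMSO final; swim bladder malformation was scored present/absent by brightfield microscopy, gain of signal relative to DMSO controls.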

[5] = Tanguay_ZF_120hpf_TRUN_legacy: (Legacy) Oregon State University Tanguay Lab 120 Hour Post-fertilization zebrafish Assay for Truncated Body (AID 2283655)
Summary of the method: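 Truncated body is recorded as a binary endpoint at 120 hpf by brightfield imaging of wild-type 5D larvae. Exposure runs statically from 6 hpf at 28C with 0.64% DMSO; embryos dying earlier are not scored.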

[6] = Tanguay_ZF_120hpf_NC_legacy: (Legacy) Oregon State University Tanguay Lab 120 Hour Post-fertilization zebrafish Assay for Notochord and Tail Malformation (AID 2283656)
Summary of the method: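 Dechorionated Tropical 5D wild-type zebrafish embryos, one per well from 6 hpf, statically exposed to 120 hpf at 28C in 0.64% DMSO final. Notochord distortion scored present/absent by brightfield; dead embryos excluded.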

[7] = read-out: kallikrein-3 (KLK3), KLK3 (gene 354); experiment: LTEA_HepaRG_KLK3: Life Technologies and Expression Analysis (LTEA) Assay for kallikrein-3 (KLK3) using HepaRG (AID 2283652; active = hit-call score of the fitted dose curve at least 0.9, where 1 is the maximum; inactive = score below 0.9); conditions: mRNA level, 48 h; actives raise or lower the signal
Summary of the method: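 Differentiated human HepaRG cells in serum-free induction medium exposed 48 h in duplicate, eight-point half-log series from 100 uM in 0.5% DMSO. KLK3 mRNA by qRT-PCR, normalised to ACTB, GAPDH, POLR2A; bidirectional fit versus DMSO.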

[8] = read-out: solute carrier (SLC22A6), SLC22A6 (gene 9356); experiment: LTEA_HepaRG_SLC22A6: Life Technologies and Expression Analysis (LTEA) Assay for solute carrier (SLC22A6) using HepaRG (AID 2283653; active = hit-call score of the fitted dose curve at least 0.9, where 1 is the maximum; inactive = score below 0.9); conditions: mRNA level, 48 h; actives raise or lower the signal
Experimental: LTEA_HepaRG is a cell based, multiplexed-readout assay that uses HepaRG, a human liver cell line, with measurements taken at 48 hours after chemical dosing on a 96-well plate.LTEA_HepaRG_SLC22A6 is one of 102 assay component(s) measured in the LTEA HepaRG cell culture assay. It is a marker of NR mediated transport.Data from the assay component LTEA_HepaRG_SLC22A6 was analyzed into 1 endpoint. This assay endpoint, LTEA_HepaRG_SLC22A6, was analyzed with bidirectional fitting relative to DMSO as the negative control and baseline of activity. Using a type of inducible reporter, measures of mRNA induction for gain or loss-of-signal activity can be used to understand regulation of transcription factor activity. To generalize the intended target to other relatable targets, this assay endpoint is annotated to the transporter intended target family, where the subfamily is organic anion transporter.
A total of 1060 chemcials from the ToxCast library were tested in eight-point concentration-response experiments. Cell culture and cytotoxicity assays were conducted at Thermo Fisher Scientific's Custom Services facility (Madison, WI). A single lot of human HepaRG cells (Thermo Fisher Scientific, Frederick, MD) was used for the cell culture experiments. 96-well format collagen type I coated plates of human HepaRG cells were prepared using established methods. Briefly, cryopreserved HepaRG cells were thawed, plated at a density of approximately 100,000 cells/well in HepaRG Thaw, Plate, and General Purpose media (HPRG770, Thermo Fisher Scientific), and incubated for 48 hours. 0.5% DMSO was selected as vehicle control to balance the requisite need of DMSO in HepaRG cultures to maintain differentiation (for example, baseline metabolism, proportions of hepatocytes vs. cholangiocytes), while enabling further hepatic receptor pathway activation (for example, PXR and CAR) in response to chemical exposure. 48 hours after plating, the culture medium was replaced with HepaRG Serum-Free Incudtion Media. Cells were exposed to each test chemical in duplicate and maintained in CO2 incubators for another 48 hours. Chemical plates were thawed to room temperature and 200x concentrations of treatment groups were prepared. 8-point conentration-reponse curves were made with the highest exposure at 100 uM, followed by half-log dilutions, all in 0.5% DMSO. Each test plate contained variouse controls, induction positive controls (1mM phenobarbital), cytotoxicity positive controls ([…] aflatoxin B1), vehicle controls (0.5% DMSO), and total lysis controls (0.5% DMSO). Cell morphology images were taken using an Essen IncuCyte FLR automated microscope, with six 96-well plates imaged in about 24 minutes. Images were captured and exported and JPEG files. Spent culture media was transfered to black-well plates for the LDH assay, and remaining media was sorted at -80 C for later use. Cells were treated with RLT buffer and frozen until shipped for gene expression analysis. Total RNA was isolated from the cell suspension in 75 uL of Buffer RLT (Qiagen, Germantown, MD 20874) by Quintiles/Expression Analysis (Durham, NC) using a custom isolation procedure. Total RNA from each plate well was transferred to a preamplification plate. Fluidigm's 96.96 Dynamic ArrayTM (Fluidigm, Amsterdam, the Netherlands) technology was used for gene expression analyses by quantitative reverse transcription polymerase chain reaction (qRT-PCR, performed by Quintiles/Expression Analysis, Durham, NC)89. Standard TaqManTM Assays (Applied Biosystems/ThermoFisher Scientific, Foster City, CA) were used to assess the expression of 93 genes selected based on their selectivity and sensitivity to important hepatic receptors known to be modulated by environmental chemicals; importance in human hepatocyte functionality; and hepatotoxicity. […]

[9] = read-out: solute carrier (SLC10A1), SLC10A1 (gene 6554); experiment: LTEA_HepaRG_SLC10A1: Life Technologies and Expression Analysis (LTEA) Assay for solute carrier (SLC10A1) using HepaRG (AID 2283657; active = hit-call score of the fitted dose curve at least 0.9, where 1 is the maximum; inactive = score below 0.9); conditions: mRNA level, 48 h; actives raise or lower the signal
Summary of the method: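 Differentiated HepaRG cells were plated 48 h, then exposed in serum-free induction medium for 48 h to 8 concentrations (top 100 uM, half-log steps, 0.5% DMSO). SLC10A1 mRNA was quantified by qRT-PCR normalized to ACTB, GAPDH, POLR2A; bidirectional fit versus DMSO.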

[10] = read-out: matrix metalloproteinase-1 (MMP1), MMP1 (gene 4312); experiment: LTEA_HepaRG_MMP1: Life Technologies and Expression Analysis (LTEA) Assay for matrix metalloproteinase-1 (MMP1) using HepaRG (AID 2283658; active = hit-call score of the fitted dose curve at least 0.9, where 1 is the maximum; inactive = score below 0.9); conditions: mRNA level, 48 h; actives raise or lower the signal
Summary of the method: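 HepaRG, ~100,000 cells/well, 48 h pre-culture; serum-free induction medium; test chemical 8 conc (max 100 uM, half-log), duplicate, 48 h; 0.5% DMSO; qRT-PCR MMP1, housekeeping-normalized; gain/loss fit vs DMSO.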

Measured: AC50

Cc1oc2c(NC(=O)c3c(Cl)cccc3Cl)cccc2c1C(C)(C)O
inactive: [1] | [2] | [3] | [4] | [5] | [6]

CCCCCCCCCCCO
inactive: [1] | [2] | [3] | [4] | [5]

CN(C)c1ccc(C(=C2C=CC(=[N+](C)C)C=C2)c2ccc(N(C)C)cc2)cc1
inactive: [1] | [2] | [3] | [4] | [5]

Cc1ncc(CO)c(CO)c1O
inactive: [1] | [2] | [3] | [4] | [5] | [6]

O=C1c2ccccc2C(=O)N1CCc1noc(-c2ccc(CN3CCCCCC3)s2)n1
active: [9] 11.1 µM
inactive: all other assays above

OC12N=C(c3ccccc3)SC1Cc1cc(Cl)ccc12 (stereo not drawn)
active: [1] 48.1 µM | [2] 44.5 µM | [5] 48.2 µM
inactive: [3] | [4]

CCCCOC(=O)c1ccc(O)cc1
active: [1] 50.2 µM | [2] 36.9 µM | [3] 40.3 µM | [4] 46 µM | [5] 21 µM
inactive: [6]

NC(=O)c1nc(-c2cccc(-c3cc(F)ccc3OCC(F)(F)C(F)(F)F)c2)n[nH]1
active: [2] 26.7 µM | [3] 27.3 µM | [4] 26.4 µM | [5] 27 µM
inactive: [1] | [6]

Cc1ccc(C(C)C)cc1
inactive: [1] | [2] | [3] | [4] | [5] | [6]

Oc1ccc2ccccc2c1
active: [1] 10.4 µM | [2] 12.9 µM | [5] 50.2 µM
inactive: [3] | [4] | [6]

CN(C)C(=O)C1(N2CCCCC2)CCN(CC[C@@]2(c3ccc(Cl)c(Cl)c3)CN(C(=O)c3ccccc3)CCO2)CC1
inactive: [1] | [2] | [3] | [4] | [5] | [6]

O=C(O)Cc1cc(I)c(Oc2ccc(O)c(I)c2)c(I)c1
active: [2] 0.177 µM
inactive: [1] | [3] | [4] | [5] | [6]

CC1(C)NC(=O)N(c2ccc([N+](=O)[O-])c(C(F)(F)F)c2)C1=O
inactive: [1] | [2] | [3] | [4] | [5] | [6]

Cc1cn([C@H]2C[C@H](N=[N+]=[N-])[C@@H](CO)O2)c(=O)[nH]c1=O
inactive: [1] | [2] | [3] | [4] | [5] | [6]

CC(O)CC(C)(C)O (stereo not drawn)
inactive: [1] | [2] | [3] | [4] | [5] | [6]

CCCCCCCCOC(=O)c1cc(O)c(O)c(O)c1
inactive: [1] | [2] | [3] | [4] | [5] | [6]

COc1ccc2cc(S(=O)(=O)N[C@H](CC(=O)N[C@H](Cc3ccc(CN4[C@H](C)CCC[C@@H]4C)cc3)C(=O)N(C)C(C)C)c3ccc4c(c3)OCO4)ccc2c1
inactive: [1] | [2] | [3] | [4] | [5] | [6]

— PubChem BioAssay (EPA / NIEHS)
